Experimental data as given in the supplement of paper PMC6555819.

Columns and labels:
Test in all cases: PBM binding z-score (relative to random genomic background probes); higher = stronger binding; sequences stand for … in GC…GCGATTGACAGCGTAGAATGAAGG
[1] = system: FXR:RXRa (NR concentration 270 nM, RXRa partner concentration 90 nM)
Summary of the method: (§1)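 Ligand-free nuclear receptor dimers were bound for 1 h to custom Agilent 4×180K protein-binding microarrays. Detection used antibodies against each partner (one per run). Binding z-scores rest on regression-normalized fluorescence, with random background probes as the reference.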

[2] = system: LXRa:RXRa (NR concentration 270 nM, RXRa partner concentration 90 nM)
Summary of the method: as §1

[3] = system: LXRa homodimer (NR concentration 270 nM)
Summary of the method: as §1

[4] = system: LXRb:RXRa (NR concentration 270 nM, RXRa partner concentration 90 nM)
Summary of the method: as §1

[5] = system: LXRb homodimer (NR concentration 270 nM)
Summary of the method: as §1

[6] = system: PPARa:RXRa (NR concentration 270 nM, RXRa partner concentration 90 nM)
Summary of the method: as §1

[7] = system: PPARg:RXRa (NR concentration 180 nM, RXRa partner concentration 90 nM)
Summary of the method: as §1

[8] = system: PPARg:RXRa 270nM:90nM, anti-RXR (NR concentration 270 nM, RXRa partner concentration 90 nM)
Summary of the method: as §1

[9] = system: PPARg:RXRa 30nM:10nM, anti-RXR (NR concentration 30 nM, RXRa partner concentration 10 nM)
Summary of the method: as §1

[10] = system: PPARg:RXRa 90nM:30nM, anti-RXR (NR concentration 90 nM, RXRa partner concentration 30 nM)
Summary of the method: as §1

[11] = system: PPARg:RXRa DBDmut IVT, anti-RXR (DBD mutation: RXRa K156A/R161A, NR concentration 270 nM, RXRa partner concentration 90 nM)
Summary of the method: as §1

[12] = system: PPARg:RXRa IVT, anti-PPARg (NR concentration 270 nM, RXRa partner concentration 90 nM)
Summary of the method: as §1

[13] = system: PPARg DBDmut:RXRa IVT, anti-PPARg (DBD mutation: PPARg1 K132A/R137A, NR concentration 270 nM, RXRa partner concentration 90 nM)
Summary of the method: as §1

[14] = system: PPARg DBDmut IVT, anti-PPARg (DBD mutation: PPARg1 K132A/R137A, NR concentration 270 nM)
Summary of the method: as §1

[15] = system: PPARg homodimer (NR concentration 180 nM)
Summary of the method: as §1

[16] = system: PXR:RXRa (NR concentration 270 nM, RXRa partner concentration 90 nM)
Summary of the method: as §1

[17] = system: PXR homodimer (NR concentration 270 nM)
Summary of the method: as §1

[18] = system: RARa:RXR (NR concentration 270 nM, RXRa partner concentration 90 nM)
Summary of the method: as §1

[19] = system: RARa homodimer (NR concentration 270 nM)
Summary of the method: as §1

[20] = system: RARb:RXRa (NR concentration 270 nM, RXRa partner concentration 90 nM)
Summary of the method: as §1

## ATCTCTAGGTAAGACTCAGTTCATTGAAGAACGC
[1]
  PBM binding z-score: 0.66
[2]
  PBM binding z-score: 1.1
[3]
  PBM binding z-score: 1.32
[4]
  PBM binding z-score: 0.779
[5]
  PBM binding z-score: 1.11
[6]
  PBM binding z-score: 0.841
[7]
  PBM binding z-score: 0.175
[8]
  PBM binding z-score: 0.381
[9]
  PBM binding z-score: 0.0967
[10]
  PBM binding z-score: 0.482
[11]
  PBM binding z-score: 2.32
[12]
  PBM binding z-score: 1.16
[13]
  PBM binding z-score: 1.33
[14]
  PBM binding z-score: 1.23
[15]
  PBM binding z-score: 1.13
[16]
  PBM binding z-score: 2.6
[17]
  PBM binding z-score: 4.35
[18]
  PBM binding z-score: 1.04
[19]
  PBM binding z-score: 1.62
[20]
  PBM binding z-score: 0.694

## ATATGTAGGTTACATTCGGGTCATTCAGGCTATG
[1]
  PBM binding z-score: 2.91
[2]
  PBM binding z-score: 4.73
[3]
  PBM binding z-score: 1.76
[4]
  PBM binding z-score: 3.19
[5]
  PBM binding z-score: 1.04
[6]
  PBM binding z-score: 4.3
[7]
  PBM binding z-score: 5.53
[8]
  PBM binding z-score: 5.07
[9]
  PBM binding z-score: 2.31
[10]
  PBM binding z-score: 4.62
[11]
  PBM binding z-score: 7.46
[12]
  PBM binding z-score: 7.26
[13]
  PBM binding z-score: 5.28
[14]
  PBM binding z-score: 2.88
[15]
  PBM binding z-score: 2.4
[16]
  PBM binding z-score: 3.85
[17]
  PBM binding z-score: 3.72
[18]
  PBM binding z-score: 3.65
[19]
  PBM binding z-score: 1.02
[20]
  PBM binding z-score: 2.32

## CCTACTGGGCCAAGTTCATTGATCAGTCAAAGCA
[1]
  PBM binding z-score: 0.51
[2]
  PBM binding z-score: 0.916
[3]
  PBM binding z-score: 0.751
[4]
  PBM binding z-score: 0.634
[5]
  PBM binding z-score: -0.712
[6]
  PBM binding z-score: 1.83
[7]
  PBM binding z-score: 1.24
[8]
  PBM binding z-score: 2.02
[9]
  PBM binding z-score: 0.309
[10]
  PBM binding z-score: 1.6
[11]
  PBM binding z-score: 3.93
[12]
  PBM binding z-score: 3.54
[13]
  PBM binding z-score: 0.0503
[14]
  PBM binding z-score: -0.432
[15]
  PBM binding z-score: 1.19
[16]
  PBM binding z-score: 2.85
[17]
  PBM binding z-score: 3.64
[18]
  PBM binding z-score: 0.935
[19]
  PBM binding z-score: 0.262
[20]
  PBM binding z-score: 1.88

## TCATCTAGGTAATACAGGTGAAAGTCGGCATCTA
[1]
  PBM binding z-score: 0.88
[2]
  PBM binding z-score: 0.831
[3]
  PBM binding z-score: 0.409
[4]
  PBM binding z-score: 0.796
[5]
  PBM binding z-score: 0.445
[6]
  PBM binding z-score: 2.05
[7]
  PBM binding z-score: 1.29
[8]
  PBM binding z-score: 2.5
[9]
  PBM binding z-score: 3.85
[10]
  PBM binding z-score: 3.22
[11]
  PBM binding z-score: 4.07
[12]
  PBM binding z-score: 4.08
[13]
  PBM binding z-score: 1.3
[14]
  PBM binding z-score: 1.36
[15]
  PBM binding z-score: 0.913
[16]
  PBM binding z-score: 0.275
[17]
  PBM binding z-score: 0.512
[18]
  PBM binding z-score: 0.694
[19]
  PBM binding z-score: 1.29
[20]
  PBM binding z-score: 0.575

## TCATATAGGTTAACAGGTGAAAGTCCGTAAGTTA
[1]
  PBM binding z-score: 1.57
[2]
  PBM binding z-score: 1.72
[3]
  PBM binding z-score: 0.586
[4]
  PBM binding z-score: 1.72
[5]
  PBM binding z-score: 0.145
[6]
  PBM binding z-score: 3.68
[7]
  PBM binding z-score: 5.44
[8]
  PBM binding z-score: 5.12
[9]
  PBM binding z-score: 4.64
[10]
  PBM binding z-score: 4.91
[11]
  PBM binding z-score: 5.79
[12]
  PBM binding z-score: 5.64
[13]
  PBM binding z-score: 2.16
[14]
  PBM binding z-score: 1.92
[15]
  PBM binding z-score: 1.58
[16]
  PBM binding z-score: 1.46
[17]
  PBM binding z-score: 0.372
[18]
  PBM binding z-score: 1.93
[19]
  PBM binding z-score: 1.1
[20]
  PBM binding z-score: 2.08

## TCTGCTAGCTCAACGATGGTCAGCTAATCTGCTA
[1]
  PBM binding z-score: -0.518
[2]
  PBM binding z-score: -0.557
[3]
  PBM binding z-score: -0.771
[4]
  PBM binding z-score: -1
[5]
  PBM binding z-score: -1.03
[6]
  PBM binding z-score: -0.335
[7]
  PBM binding z-score: -0.32
[8]
  PBM binding z-score: 0.116
[9]
  PBM binding z-score: 1.25
[10]
  PBM binding z-score: 0.838
[11]
  PBM binding z-score: 0.317
[12]
  PBM binding z-score: -0.338
[13]
  PBM binding z-score: -0.717
[14]
  PBM binding z-score: -0.143
[15]
  PBM binding z-score: -1.44
[16]
  PBM binding z-score: -0.381
[17]
  PBM binding z-score: -0.501
[18]
  PBM binding z-score: -0.407
[19]
  PBM binding z-score: -1.12
[20]
  PBM binding z-score: -0.267
